Experimental findings from PubChem BioAssay AID485364 (National Center for Advancing Translational Sciences (NCATS), 2010) are described below.

Structures are written as SMILES. Hit rate of the full screen: of about 360,000 compounds, about 11,000 (3.1%) were called active. A call without a number means that no potency is given here. Another 4% or so got no clear call; they are omitted. The sample holds actives, similar compounds and a random draw of the others, so the mix is not that of the screen. A number with no mark means an inactive call. Calls follow the shape of the dose curve; as a rule, active = well fitted inhibition curve with a large enough effect; inconclusive = small, poorly fitted or top-dose-only effect; inactive = no such curve, though single readings can be large or run the other way.
Potency is read from the fitted curve at half-maximal effect.

This experiment addresses Schistosoma mansoni thioredoxin glutathione reductase (TGR) (UniProt Q962Y6). As to the kind of experiment: qHTS Assay for the Inhibitors of Schistosoma Mansoni Peroxiredoxins. Also: nearly all actives have a fitted effect of over 60% in size. Conditions: purified TGR, DTNB reduction, TNB absorbance 405 nm; series mostly up to 114 µM. The method, boiled down:
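First, TGR (20 nM dispensed) and NADPH were mixed with compound. Second, a 15 min room-temperature incubation followed. Third, further NADPH and then DTNB were added to start the reaction. Finally, TNB absorbance was monitored kinetically.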
On to `Cc1cc(C)cc(NC(c2nnc(-c3cccc(F)c3)o2)c2ccc(F)cc2Cl)c1` (centres undefined), for which the Potency result was “inactive”.

Turning to `C#CC(C)(CC)NC(=O)Cn1nnc(-c2ccc(OCc3c(F)cccc3Cl)cc2)n1` (centres undefined), the Potency result is “inactive”.

Take `Cc1nnc(NC(=O)CCCOc2ccccc2)s1`: the Potency entry is “inactive”.

`COc1ccc(N2CCN(S(=O)(=O)c3ccc(-c4coc(C)n4)cc3)CC2)cc1`: the Potency entry is “inactive”.

For the compound `COc1cc(N2C(=O)CSC2=S)cc(OC)c1OC`, the Potency result was “inactive”.

On to `CC(=O)Nc1ccc2nc(SCCOc3cc(C)cc(C)c3)sc2c1`, for which the Potency result is “inactive”.

As for `COc1cccc2c1CCC(NC(C)=O)C2=O` (centres undefined), the Potency entry was “inactive”.

Consider `CCCCN(CCCNC(=O)c1cc(Nc2ccccc2OC)nc2ccccc12)c1ccccc1`, for which the Potency entry is “inactive”.

`COc1ccc(N/C=C(\C2OC(=O)c3ccccc32)[N+](=O)[O-])cc1` (centres undefined): the Potency result is “inactive”.

Take `Cc1cccc(NC(=O)CSc2nc3c([nH]c4ccccc43)c(=O)n2-c2cc(C)cc(C)c2)c1`: the Potency entry is “inactive”.

As for `CCOc1cccc(CNC(=O)c2ccc(N3CCCC3)c(NC(=O)Nc3ccccc3CC)c2)c1`, the Potency result is “inactive”.

Take `Cc1c(CNCCc2ccccc2)c(C(=O)O)c(C)n1-c1ccccc1`: the Potency is 44.7 µM (active).

As to `CCOc1ccc(CNCCSc2nnnn2C)cc1`, the Potency result is “inactive”.

As to `COc1ccc2c(c1)C=C(C(=O)NCc1cc(Br)ccc1OC)CO2`, the Potency entry was “inactive”.

As for `CO/N=C(\C(=O)N[C@@H]1C(=O)N2C(C(=O)O)=C(COC(C)=O)CS[C@H]12)c1csc(N)n1` (stereo in doubt), the Potency entry is “inactive”.

As for `O=C(CCC(=O)N/N=C/c1ccc(Br)o1)N/N=C/c1ccc(Br)o1`, the Potency is 35.5 µM (active).

With `CC(=O)n1c(C=Nc2ccccc2)c(O)c2ccccc21`, the Potency result is “inactive”.

For `COc1ccc2c(c1OC)C(=O)OC2c1c(O)nc(SC)n(-c2ccccc2)c1=O` (centres undefined), the Potency is 7.94 µM (active).

With `COC(=O)C1=C(C)NC(=O)/C1=C/c1ccc(CNS(=O)(=O)c2ccc(C)cc2)o1`, the Potency was 22.4 µM (active).

As for `CCC(=O)N1CCc2cc(Br)cc(S(=O)(=O)CCC(=O)NCCc3ccc(OC)c(OC)c3)c21`, the Potency entry was “inactive”.

As to `O=C(CNC(=O)c1ccccc1)NCC(=O)OCC(=O)c1ccccc1`, the Potency result is “inactive”.

In the case of `Cc1cccc(NC(=O)C(C)SCc2ccccc2)c1` (centres undefined), the Potency entry is “inactive”.

Take `Cc1ccccc1C(=O)Nc1sc2c(c1C(=O)N1CCC(C)CC1)CCCC2`: the Potency result was “inactive”.

Take `Cc1ccc(-c2nc(CS(=O)(=O)CC(=O)NCc3ccc4c(c3)OCO4)c(C)o2)cc1`: the Potency is 20 µM (active).

For the compound `CCc1cccc(NC(=O)c2cc(-c3ccccc3)n[nH]2)c1`, the Potency result was “inactive”.

On to `CC(C)CNc1ncnc2c1nnn2C`, for which the Potency result is “inactive”.

Regarding `CC(C)NC(=O)C1CCC(Cn2c(=O)c3sccc3n(Cc3ccc(F)cc3)c2=O)CC1` (centres undefined), the Potency entry was “inactive”.

`O=C(NNC1CC(=O)N(c2cccc(Cl)c2)C1=O)c1cccnc1` (centres undefined): the Potency entry is “inactive”.

For the compound `O=C(Cc1ccc(-c2ccccc2)cc1)NC(c1ccccc1)c1ccccc1`, the Potency entry was “inactive”.

Turning to `COc1ccc(CCNC(=O)c2nn(C)c3c2CSc2ccccc2-3)cc1OC`, the Potency entry was “inactive”.

With `CC(C)C(=O)Nc1nc2c(s1)CC(C(C)(C)C)CC2` (centres undefined), the Potency result was “inactive”.

As for `CCCOc1ccc(NC(=O)CC2C(=O)N(C)C(=S)N2Cc2ccc3c(c2)OCO3)cc1` (centres undefined), the Potency result is “inactive”.

As for `CCOc1ccc(C2CC(=O)c3c([nH]c(C(=O)OCc4ccccc4)c3C)C2)cc1` (centres undefined), the Potency result was “inactive”.

Turning to `O=C(NC1CCCC1)C(c1ccco1)N(C(=O)c1ccco1)c1ccc(F)cc1` (centres undefined), the Potency entry is “inactive”.

Turning to `COc1ccccc1CNS(=O)(=O)c1cc(Br)cc2c1N(C(C)=O)C(C)C2` (centres undefined), the Potency entry is “inactive”.

For `CC(C)c1ccc(S(=O)(=O)N2CCN(C(C)C(=O)NC3CCCC3)CC2)cc1` (centres undefined), the Potency entry is “inactive”.

`COc1ccc(OC)c(C(c2nnnn2C(C)(C)C)N2CCc3ccccc3C2)c1` (centres undefined): the Potency entry is “inactive”.

As for `Cc1nn2c(c1-c1ccccc1)N=C(c1ccco1)CC2c1ccccc1` (centres undefined), the Potency was 10 µM (active).

In the case of `O=C(NCc1ccco1)c1ccc([N+](=O)[O-])cc1Cl`, the Potency result is “inactive”.

Consider `Cc1cc(C)cc(NC(=O)CCCc2nc(-c3ccccc3Cl)no2)c1`, for which the Potency entry was “inactive”.

Regarding `CC(C)c1ccc(C2CC(=O)N3CN(C4CCCCC4)CSC3=C2C#N)cc1` (centres undefined), the Potency was 6.31 µM (active).

As to `COc1ccccc1-c1cc2nc(C)c(CCC(=O)NC3CCCCC3)c(C)n2n1`, the Potency result was “inactive”.

For the compound `COc1ccc(OCC(=O)Nc2cccc(C(=O)OCc3cc(=O)n4nc(C)sc4n3)c2)cc1`, the Potency entry was “inactive”.

As for `C=CCC1(CC=C)CCCN1C(=O)CC1C(=O)NCCN1Cc1ccccc1OC` (centres undefined), the Potency result was “inactive”.

On to `O=C(COc1ccccc1F)Nc1ccc(C(=O)OCc2cc(=O)n3nc(C4CC4)sc3n2)cc1`, for which the Potency result is “inactive”.

In the case of `N#CC1=C(N)Oc2c(c(=O)oc3ccccc23)C1c1ccccc1OC(=O)c1cccs1` (centres undefined), the Potency entry is “inactive”.

Take `Cc1cc(=O)n2[nH]c(-c3sccc3-n3c(C)ccc3C)cc2n1`: the Potency is 31.6 µM (active).

Consider `Cc1nc2ccn(Cc3cccnc3)c(=O)c2cc1C(=O)N1CCN(c2ccccc2F)CC1`, for which the Potency entry is “inactive”.

Consider `Cc1noc(/C=C/c2ccco2)c1S(=O)(=O)N1CCC(C(=O)N2CCc3ccccc32)CC1`, for which the Potency is 44.7 µM (active).

For the compound `O=C(Nc1ccc(C(=O)O)cc1)/C(=C\c1ccccc1)NC(=O)c1ccc(Br)cc1`, the Potency result is “inactive”.

For `C#CCOCCOCCOCCNc1nc(N2CCN(C(=O)C(Cc3ccc(O)cc3)n3cc(C(N)CC(C)C)nn3)CC2)nc(N2CCN(C(=O)C(Cc3ccc(O)cc3)n3cc(C(N)C(C)CC)nn3)CC2)n1` (centres undefined), the Potency result was “inactive”.

Take `NC(=O)c1c(Nc2nc3c(F)cccc3s2)sc2c1CCCC2`: the Potency is 39.8 µM (active).

Consider `CC(C)OCCCNC(=O)CNC(=O)c1cccs1`, for which the Potency entry was “inactive”.

`COc1ccc(CCNC(=O)CCCCn2c(=O)c3ccccc3n(Cc3ccccc3C)c2=O)cc1OC`: the Potency entry is “inactive”.

On to `O=[N+]([O-])c1cc(C(F)(F)F)ccc1NN=C1CCCC1`, for which the Potency entry was “inactive”.

Consider `C=CCn1c(CNC(=O)c2ccco2)nnc1SCC(=O)c1ccc(OC)cc1`, for which the Potency result was “inactive”.

On to `CC(C)c1ccc(NC(=O)c2cc(S(=O)(=O)N3CCc4ccccc4C3)ccc2F)cc1`, for which the Potency result is “inactive”.

For the compound `CCOC(=O)c1ccc(NC(=O)CCn2c(=O)oc3ccccc32)cc1`, the Potency entry was “inactive”.

For `C/C(=C\c1ccccc1)C1NC(=O)c2c(sc3c2CCCC3)N1` (centres undefined), the Potency entry was “inactive”.

In the case of `CCc1ccc(NC(=O)Cn2c(=O)n(CCC(=O)NCc3ccc4c(c3)OCO4)c(=O)c3ccccc32)cc1`, the Potency entry was “inactive”.

Take `Cc1ccc2onc(CC(=O)N3CCN(c4ccc(Cl)cc4)CC3)c2c1`: the Potency entry is “inactive”.

Turning to `CC1CN(C(=O)N2CCC(C(=O)NCc3cccs3)CC2)c2ccccc2O1` (centres undefined), the Potency result is “inactive”.

For the compound `Oc1c(C(c2ccccc2Cl)N2CCOCC2)sc2nc(-c3ccco3)nn12` (centres undefined), the Potency entry was “inactive”.

Take `C/C(=N\N1CCN(Cc2ccc(C)cc2)CC1)c1ccco1`: the Potency entry was “inactive”.

`CCOc1ccc(NC(=O)CC2C(=O)N(c3cccc(OC)c3)C(=O)N2C2CCCCC2)cc1` (centres undefined): the Potency entry is “inactive”.

Regarding `CNCC(O)c1ccc(O)c(O)c1` (centres undefined), the Potency is 44.7 µM (active).

For the compound `COC(=O)C1=C(C)N(c2ccc(Br)cc2)C(=O)/C1=C\c1ccco1`, the Potency is 35.5 µM (active).

As for `CCN(CC)c1cc(NC2CCCCC2)c2c3c(onc13)-c1ccccc1C2=O`, the Potency entry is “inactive”.

Regarding `CC(=O)Nc1cccc(NC(=O)CSc2cn(CC(=O)N3CCCC3)c3ccccc23)c1`, the Potency result was “inactive”.

On to `CC(=O)Nc1ccc(NC(=O)CN2CCCC(C)C2)c(Cl)c1` (centres undefined), for which the activity change, negative = inhibition is 9.99% [at 11.4 µM].

Turning to `CCOc1ccccc1NC(=S)NC(=O)CCc1ccccc1`, the Potency was 7.94 µM (active).

With `C/C(=N/Nc1nc(-c2ccccc2)c(CC(=O)O)s1)c1ccccc1`, the Potency was 0.316 µM (active).

With `COc1cccc(C2C(C(=O)Nc3ccc(C)cc3C)=C(C)Nc3c(C(=O)Nc4ccccc4)cnn32)c1` (centres undefined), the Potency result was “inactive”.

For `CC(=O)Nc1ccc(NC(=O)CSc2nnc3c4cc(Br)ccc4n(C)c3n2)cc1`, the Potency entry was “inactive”.

With `Cc1nc2c(c(C)nn2-c2ccccc2)c(C)c1CCC(=O)NCCc1ccc(Cl)cc1`, the Potency result was “inactive”.

With `CCCNC(=S)N1CCC(NC(=O)c2ccc(OC)cc2)CC1`, the Potency entry is “inactive”.

On to `Cc1ccc(C)c(Cn2c(=O)n(CCC(=O)NCc3ccc4c(c3)OCO4)c(=O)c3sccc32)c1`, for which the Potency result is “inactive”.

Take `Cc1noc(/C=C/N(C)C)c1S(=O)(=O)N1CCCC(C(=O)Nc2cccc(F)c2)C1` (centres undefined): the Potency result was “inactive”.

`CCOc1ccccc1NC(=O)C1=C(C)Nc2ncnn2C1c1ccc(NC(C)=O)cc1` (centres undefined): the Potency result was “inactive”.

`S=C(NCc1ccc2c(c1)OCO2)NCc1ccco1`: the Potency was 35.5 µM (active).

Consider `N=C1C(c2nc3ccccc3[nH]2)=C(O)CN1NC(=O)c1c[nH]c2ccccc12`, for which the Potency result is “inactive”.

For `Cc1ccc(S(=O)(=O)N2CCC(C(=O)Nc3cc(C)ccc3C)CC2)cc1`, the Potency result is “inactive”.

For `Cc1ccccc1CN1C(=O)c2ccccc2Sc2ccc(C(=O)NCCCN3CCOCC3)cc21`, the Potency result is “inactive”.

For the compound `c1ccc(C2=Nc3cccc4cccc(c34)N2)cc1`, the Potency is 35.5 µM (active).

As for `Cc1cccc(Cn2c(CN3CCC(C(=O)NCc4ccccc4Cl)CC3)cc3ccccc32)c1`, the Potency entry was “inactive”.

On to `CCSc1nnc2c(n1)OC(c1ccc(OCC(=O)O)cc1)Nc1ccccc1-2` (centres undefined), for which the Potency result was “inactive”.

In the case of `COc1ccc(CN(Cc2ccc(OC)cc2)C(=O)c2cccs2)cc1`, the Potency result is “inactive”.

For `Cc1ccccc1CNC(=O)CCCn1nc(C)c2sc3ccccc3c2c1=O`, the Potency result is “inactive”.

Consider `O=C(O)CCn1cc(C=C2C(=O)NC(=S)NC2=O)c(-c2cccc(Br)c2)n1`, for which the Potency was 31.6 µM (active).

Regarding `COc1ccc(-c2onc(C)c2C)cc1S(=O)(=O)NCCc1ccccc1`, the Potency entry is “inactive”.

Regarding `O=[N+]([O-])c1cc(S(=O)(=O)CCCN2CCOCC2)ccc1F`, the Potency is 7.08 µM (active).

For `Cc1cccn2c(=O)c(C(=O)NC(C)c3ccccc3)cnc12` (centres undefined), the Potency entry was “inactive”.

For `Cc1cccc(C(=O)Nc2ccc(C(=O)N/N=C/c3cccc(C)n3)cc2)c1`, the Potency result is “inactive”.

For the compound `CCc1nc2c(cnn2-c2ccc(C)cc2)c(=O)n1-c1ccc(C)cc1`, the Potency result was “inactive”.

As to `CC(C)OCCCNC(=O)c1ccc(C2SCC(=O)N2Cc2ccco2)cc1` (centres undefined), the Potency is 25.1 µM (active).

Take `COc1c(Cl)cc(C(=O)N(Cc2ccccc2F)C2CCS(=O)(=O)C2)cc1Cl` (centres undefined): the Potency entry was “inactive”.

As to `Cc1oc2ncnc(N3CCCCC3)c2c1C(=O)N1CCN(c2cccc(Cl)c2)CC1`, the Potency result is “inactive”.

As to `Cc1cccc(CSc2ccc(-c3cccs3)nn2)c1`, the Potency entry is “inactive”.

With `O=C(CNc1ccc(F)cc1F)NC(=O)NCc1ccco1`, the Potency was 28.2 µM (active).
